For one assay, the target named is Albumin (Bos taurus) (UniProt P02769). The assay can be described thus: compounds binding labelled BSA control protein – biochemical, small-molecule microarray, Alexa647 label, 635/667 nm fluorescence, artefact control for SMM control protein annotation, profiling panel (AID 1118).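 Further: score merges 667 nm emission intensity and signal-to-noise per printed compound spot.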 Conditions: BSA-A647 binding, fluorescence 635 nm, higher = more signal.
A short description of assay [1]: probe aXIP binding to arrayed compounds – biochemical, NeuroSMM set, 635/667 nm fluorescence, primary screen (AID 1119).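 Further: probe is the protein aXip251-270 applied at 1 µg/mL to compound-printed slides; binding of probe to printed compounds measured as 667 nm fluorescence plus signal to noise.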 Conditions: small-molecule microarray, higher = more signal, called active from +8 up or from −8 down.
A short description of assay [2]: probe aNOTCH3 binding on compound microarray – biochemical, small-molecule microarray, 635/667 nm fluorescence, primary screen (AID 1120).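 Further: probe is a biotin-tagged antibody raised against NOTCH3 rather than NOTCH3 protein; score merges spot fluorescence near 667 nm with spot signal to noise.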 Conditions: higher = more signal.
Assay [3] can be described thus: probe aNOTCH2 binding on compound microarray – biochemical, small-molecule microarray, 635/667 nm fluorescence, primary screen (AID 1121).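 Further: score merges feature fluorescence read at 667 nm with its signal to noise.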 As to conditions: higher = more signal.
Assay [4] addresses Carbonic anhydrase 2 (Homo sapiens) (UniProt P00918). Description: compounds binding carbonic anhydrase 2 – biochemical, small-molecule microarray, Alexa647-labelled CAII, profiling panel (AID 1122). As to conditions: CAII-A647 binding fluorescence, higher = more signal.
A short description of assay [5]: COS7 lysate on small-molecule microarray, probe aHis, 635 nm (AID 1123).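 Further: z-score combines 667nm fluorescence intensity with signal-to-noise per printed compound spot.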 As to conditions: COS7 cell lysate, fluorescence, higher = more signal.
Assay [6] is described as follows: probe aLAP1 signal on lysate-treated microarray – cell lysate, small-molecule microarray, COS7 lysate, primary screen (AID 1124).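 Further: lysate comes from COS7 cells expressing LAP1 and is applied at 0.3 µg/mL; score merges spot fluorescence near 667 nm with signal-to-noise over triplicate slides.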 As to conditions: probe aLAP1, fluorescence, higher = more signal.
A further assay deals with Sam68 (KHDRBS1). The assay can be described thus: compounds binding KHDRBS1 protein – biochemical, small-molecule microarray, 635 nm fluorescence, primary screen (AID 1125).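 Further: score merges 667 nm channel intensity with signal to noise over triplicate slides.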 As to conditions: higher = more signal.
The subject of assay [7] is Chordin-like protein 2 (CHRDL2). The assay can be described thus: compounds binding chordin-like 2 – biochemical, small-molecule microarray, 635 nm fluorescence, primary screen (AID 1126).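 Further: printed compound slides probed with Chrdl2 protein at 4 µg/mL for 1 h at 4 C; score merges 667 nm emission intensity with signal to noise over three replicate slides.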 Conditions: fluorescence 635 nm, higher = more signal.
For assay [8], the target named is Concanavalin-A (Canavalia ensiformis) (UniProt P02866). The assay can be described thus: compounds binding concanavalin A lectin – biochemical, small-molecule microarray, Alexa647 label, 635 nm, artefact control for SMM control protein annotation, primary screen (AID 1127).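 Further: z combines 667 nm emission intensity with signal-to-noise across three replicate slides.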 Conditions: ConA-A647 binding fluorescence, higher = more signal.
Concanavalin-A (Canavalia ensiformis), sequence (P02866 whole entry, looked up): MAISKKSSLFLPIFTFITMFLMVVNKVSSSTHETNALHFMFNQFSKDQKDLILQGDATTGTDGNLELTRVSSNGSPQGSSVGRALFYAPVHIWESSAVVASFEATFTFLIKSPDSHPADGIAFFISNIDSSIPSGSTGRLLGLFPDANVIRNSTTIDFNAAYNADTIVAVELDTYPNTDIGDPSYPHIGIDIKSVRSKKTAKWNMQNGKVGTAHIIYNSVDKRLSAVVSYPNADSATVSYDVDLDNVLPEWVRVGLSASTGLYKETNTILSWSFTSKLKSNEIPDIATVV

Molecules are shown by their SMILES. Active and inactive are the calls of the source.

Albumin (Bos taurus), sequence (P02769 whole entry, looked up): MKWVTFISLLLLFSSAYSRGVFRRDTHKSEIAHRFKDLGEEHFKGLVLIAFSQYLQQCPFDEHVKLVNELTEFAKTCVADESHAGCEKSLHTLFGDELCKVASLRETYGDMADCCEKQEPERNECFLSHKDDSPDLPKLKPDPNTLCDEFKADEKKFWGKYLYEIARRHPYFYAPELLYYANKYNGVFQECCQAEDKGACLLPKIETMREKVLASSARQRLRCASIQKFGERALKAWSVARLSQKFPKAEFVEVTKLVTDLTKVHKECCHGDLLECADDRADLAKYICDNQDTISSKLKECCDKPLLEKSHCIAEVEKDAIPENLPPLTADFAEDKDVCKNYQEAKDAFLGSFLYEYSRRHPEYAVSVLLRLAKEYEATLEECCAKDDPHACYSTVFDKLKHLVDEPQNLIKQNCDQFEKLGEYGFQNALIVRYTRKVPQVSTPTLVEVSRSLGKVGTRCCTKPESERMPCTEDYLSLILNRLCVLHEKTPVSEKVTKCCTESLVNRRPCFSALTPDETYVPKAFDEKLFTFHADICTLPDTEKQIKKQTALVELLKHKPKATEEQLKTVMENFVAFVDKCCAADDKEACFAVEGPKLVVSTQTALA

Regarding `OCCCc1cc[n+](Cc2cc3c(cc2Br)OCO3)cc1`, the composite z-score was 0.038 with Albumin (Bos taurus); 0.0785 in assay [2]; -0.112 in assay [3]; -0.213 in assay [4]; -0.608 in assay [5]; 0.324 in [6]. Further, the values for the composite z-score (in the assay with Sam68 (KHDRBS1); in assay [7]; in assay [8]) were -0.724, -0.418 and -1.9, respectively. In addition, the composite Z-score in [1] is -0.0354 (inactive).
`CC(C)N1C(=O)[C@@]2(Cc3ccccc31)c1ccccc1C(=O)N(Cc1ccccc1C(F)(F)F)[C@H]2c1ccc(CO)cc1`: the composite z-score with Albumin (Bos taurus) was -0.832; in [2] it was -0.374; in assay [3] it was 0.0015; in assay [4] it was 0.754; in assay [5], -0.011; in assay [6] it was 0.739. The composite z-score with Sam68 (KHDRBS1) was determined as 1.01; in assay [7], 1.14; in assay [8] it was 1.1. Besides, the composite Z-score in assay [1] was 0.795 (inactive).
For the molecule `CN(C)CCCCCCNC(=O)[C@@H]1C[C@@H]2C(=O)N[C@@H](CCCC[N+](C)(C)C)C(=O)N2[C@@H]1c1cccc(OCCO)c1`, the composite z-score with Albumin (Bos taurus) was 0.792; in [2], -0.155; in [3], -0.0495; in [4], 0.321; in assay [5], 0.617; in assay [6], 0.98. Besides, the composite z-score is -0.311 in the assay on Sam68 (KHDRBS1), -0.0783 in assay [7] and 0.566 in assay [8]. Moreover, the composite Z-score in [1] is 1.88 (inactive).
As to `COCCCNC(=O)[C@@]1(Cc2ccccc2I)c2ccccc2C(=O)N(C2CCCCC2)[C@H]1c1ccc(CO)cc1`, the composite z-score with Albumin (Bos taurus) is 0.653; in assay [2] it was -0.0377; in assay [3] it was -0.112; in [4], 0.544; in [5], 2.36; in assay [6], 0.386. In addition, the composite z-score is 1.03 with Sam68 (KHDRBS1), -0.415 in assay [7] and 0.75 in assay [8]. In assay [1], the composite Z-score is 0.732 (inactive).
As for `Cc1ccc(S(=O)(=O)N2[C@@H](c3ccccc3)C(C(=O)O)=C[C@H]2C(C)(C)C)cc1`, the composite z-score with Albumin (Bos taurus) amounted to 1; in [2], 0.178; in assay [3], 0.0458; in assay [4], 0.756; in [5], 2.82; in assay [6], 0.827. Also, the results for the composite z-score (in the assay on Sam68 (KHDRBS1); in assay [7]; in assay [8]) were 1.3, -0.301 and 1.17, respectively. Moreover, the composite Z-score in [1] was 0.882 (inactive).
Regarding `[N-]=[N+]=Nc1ccccc1C[C@]1(C(=O)N2CCCCC2)N=C(c2ccc(OCCCO)cc2)O[C@H]1c1ccccc1`, the composite z-score with Albumin (Bos taurus) worked out at 0.737; in assay [2], 0.196; in [3] it was 0.179; in assay [4], 0.708; in assay [5], 1.52; in assay [6], 0.121. The composite z-score with Sam68 (KHDRBS1) is 1.31; in assay [7], -0.249; in assay [8], 1.18. For the same molecule, the composite Z-score in assay [1] is -0.399 (inactive).
For `COC(=O)[C@@]1(Cc2ccc(F)cc2)[C@H]2c3cc(C(=O)N4CCCC4)n(C[C@H](O)CO)c3C[C@H]2CN1C(=O)c1ccccc1`, the composite z-score with Albumin (Bos taurus) stood at 1.13; in assay [2] it was 0.591; in assay [3], 0.678; in assay [4], 0.844; in assay [5], 2.88; in assay [6], 1.23. Also, the figures for the composite z-score (in the assay with Sam68 (KHDRBS1); in assay [7]; in assay [8]) were 0.208, 0.0578 and 0.779, respectively. Besides, in [1], the composite Z-score was 0.133 (inactive).
Regarding `O=C1OC[C@@H](c2ccccc2)n2cc(/C=C/c3ccccc3)cc21`, the composite z-score was -0.456 in the assay with Albumin (Bos taurus); -0.189 in assay [2]; -0.149 in assay [3]; 0.43 in assay [4]; 0.163 in assay [5]; -0.475 in [6]. For the same molecule, the composite z-score in the assay on Sam68 (KHDRBS1) was -1.14; in assay [7], -0.701; in assay [8], 0.51. Moreover, the composite Z-score in assay [1] was 0.597 (inactive).
As to `CC(C)(C)OC(=O)CC[C@@]1(C(N)=O)N=C(c2ccc(OCCCO)cc2)O[C@@H]1c1ccccc1CN=[N+]=[N-]`, the composite z-score stood at 0.818 with Albumin (Bos taurus); 0.651 in assay [2]; 0.27 in assay [3]; 0.876 in [4]; 3.13 in assay [5]; 1.12 in [6]. In addition, the composite z-score in the assay with Sam68 (KHDRBS1) was found to be 0.914; in [7] it was 0.312; in [8] it was 0.933. Also, in [1], the composite Z-score is -0.0657 (inactive).
On to `O=C1OCCC/C=C\[C@H]2OC34C=CCN(Cc5ccccc5)C(=O)[C@H]3N(CCO)C(=O)[C@@H]4C12` (stereo not given in full), for which the composite z-score is -0.78 with Albumin (Bos taurus); 0.157 in assay [2]; -0.0658 in [3]; 0.885 in [4]; 1.11 in [5]; 0.623 in [6]. The composite z-score in the assay with Sam68 (KHDRBS1) is 0.747; in assay [7], -0.32; in assay [8] it was -0.619. Besides, the composite Z-score in assay [1] is 0.822 (inactive).
For `COC(=O)[C@@]1(Cc2ccc(F)cc2)[C@H]2c3cc(C(=O)N(C)C)n(Cc4ccc(C(F)(F)F)nc4)c3C[C@H]2CN1C(=O)c1ccccc1`, the composite z-score was 0.98 with Albumin (Bos taurus); 0.894 in assay [2]; -0.0531 in [3]; 0.726 in assay [4]; 3.26 in [5]; 0.311 in assay [6]. The composite z-score in the assay with Sam68 (KHDRBS1) worked out at 1.33; in assay [7] it was 0.214; in assay [8], 1.1. The composite Z-score in [1] is -0.387 (inactive).
On to `COC(=O)C(CC#Cc1ccc2c(c1)[C@]1(C(=O)N2)[C@H](C(=O)N2CCN(c3ncccn3)CC2)[C@H]2C(=O)O[C@H](c3ccccc3)[C@H](c3ccccc3)N2[C@@H]1c1ccc(O)cc1)C(=O)OC`, for which the composite z-score with Albumin (Bos taurus) was -0.542; in [2], 0.972; in [3], 0.279; in [4], 0.636; in assay [5], 2.38; in assay [6], 0.97. The composite z-score in the assay with Sam68 (KHDRBS1) came to 1.28; in assay [7] it was 1.08; in [8], 1.21. Also, the composite Z-score in assay [1] was 0.939 (inactive).
With `CN1C(=O)C2C=CC(C(O)c3ccc([N+](=O)[O-])cc3)N(Nc3ccccc3)C2C1=O` (stereo not given), the composite z-score with Albumin (Bos taurus) is 1.06; in assay [2], 0.315; in [3], -0.0305; in assay [4] it was 0.652; in assay [5], 1.94; in assay [6], 0.701. In addition, the composite z-score with Sam68 (KHDRBS1) stood at 1.31; in assay [7], 0.196; in [8], 1.15. The composite Z-score in assay [1] was -1.05 (inactive).
For `C=C1C(=O)C=C2CN(C(=O)c3ccccc3)[C@@](Cc3ccc(F)cc3)(C(=O)OC)[C@@H]12`, the composite z-score with Albumin (Bos taurus) came out at 1.03; in [2], 0.693; in assay [3] it was 0.009; in [4] it was 0.5; in assay [5] it was 2.76; in assay [6] it was 0.942. For the same molecule, the composite z-score in the assay with Sam68 (KHDRBS1) was 1.34; in assay [7] it was -0.775; in assay [8], 1.14. The composite Z-score in assay [1] is 0.114 (inactive).
For the molecule `C=C[C@H](C)[C@@H](OC(=O)Nc1ccc(SC)cc1)c1ccc(OCCO)cc1`, the composite z-score with Albumin (Bos taurus) is 0.312; in [2] it was 0.137; in assay [3], -0.0008; in assay [4] it was 0.397; in assay [5] it was 1.59; in assay [6], 0.471. For the same molecule, the composite z-score came to 0.157 in the assay on Sam68 (KHDRBS1), 0.28 in assay [7] and 0.272 in assay [8]. In [1], the composite Z-score was 0.794 (inactive).
Consider `CC1C2C(CCCO)=CC(C3C(=O)N(C(N)=O)C(=O)C23)N1Cc1cccc(OC(F)(F)F)c1` (stereo not given), for which the composite z-score with Albumin (Bos taurus) was 1; in assay [2] it was -0.068; in assay [3], -0.114; in [4], 0.699; in [5], 1.22; in [6] it was 0.147. The composite z-score was 1.33 with Sam68 (KHDRBS1), 0.0627 in assay [7] and -0.0715 in assay [8]. In addition, the composite Z-score in assay [1] is 0.649 (inactive).
In the case of `CC(C)C[C@H]1NC(=O)CNC(=O)[C@@]23C(=O)N[C@@H](Cc4ccccc4)C2[C@H](C)[C@@]2(C)O[C@H]2C3/C=C/C/C=C\CNC1=O` (stereo not given in full), the composite z-score with Albumin (Bos taurus) was 0.591; in assay [2] it was -0.0984; in assay [3] it was -0.133; in assay [4], 0.392; in assay [5], 0.677; in assay [6], 0.248. Moreover, the composite z-score in the assay on Sam68 (KHDRBS1) was determined as 0.258; in assay [7], 0.599; in assay [8], 0.0947. For the same molecule, the composite Z-score in assay [1] was -0.0443 (inactive).

These data come from PubChem BioAssay.
